DAT uptake mod: changed human dopamine transporter uptake under cocaine IC80; AID 449768; LLC-PK1 hDAT cells, [14C]-dopamine uptake with cocaine IC80; actives deviate in either direction; B-score at 10 µM; hit rate 1.3% among 110,000;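 active = Z score or B-score, a plate-position-corrected score, falls beyond the plate's 99.7% confidence bounds, in either direction; inactive = both scores lie inside the 99.7% bounds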;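 note: scored against the spread of the other compound wells on the same plate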
Target sequence (Q01959 whole entry, looked up): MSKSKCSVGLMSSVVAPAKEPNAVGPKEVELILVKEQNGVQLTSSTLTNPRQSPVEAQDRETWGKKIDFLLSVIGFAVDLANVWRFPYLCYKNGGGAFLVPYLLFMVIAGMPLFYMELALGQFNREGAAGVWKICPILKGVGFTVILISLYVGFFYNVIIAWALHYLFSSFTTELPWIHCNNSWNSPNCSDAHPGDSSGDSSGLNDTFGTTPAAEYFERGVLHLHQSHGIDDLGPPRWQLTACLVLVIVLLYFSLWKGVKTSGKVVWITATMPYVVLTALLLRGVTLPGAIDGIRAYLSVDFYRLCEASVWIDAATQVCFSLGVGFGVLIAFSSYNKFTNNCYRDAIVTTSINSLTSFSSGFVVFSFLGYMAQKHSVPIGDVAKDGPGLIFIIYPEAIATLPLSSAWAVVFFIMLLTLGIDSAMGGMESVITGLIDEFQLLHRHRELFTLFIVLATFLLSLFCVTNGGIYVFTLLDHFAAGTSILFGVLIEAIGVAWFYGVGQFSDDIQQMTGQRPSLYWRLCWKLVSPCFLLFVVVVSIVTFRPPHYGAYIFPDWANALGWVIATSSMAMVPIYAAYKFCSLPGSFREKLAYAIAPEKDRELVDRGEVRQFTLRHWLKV
D1 allo mod: D1 dopamine receptor (human) allosteric modulation; hit rate 5.9% among 58,000; AID 641; P21728; HEK293 D1, CRE-luciferase, dopamine EC30 potentiation; actives deviate in either direction; B-score at 10 µM;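 active = luminescence count or its row- and column-corrected plate score outside the 99.7% band of the plate's sample wells, on either side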
M1 antagonist: blocks the rat M1 muscarinic receptor response to acetylcholine; P08482; hit rate 3.4% among 64,000; AID 628; B-score at 10 µM; CHO-M1 cells, Fluo-4 calcium, ACh EC80 antagonist mode; hits give low values;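 active = calcium fluorescence response, raw or row-and-column corrected B-score, differing from the plate sample mean either way at a set confidence level, mostly lower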
M1 ag: agonists of M1 muscarinic receptor. CHO-M1 cells, Fluo-4 calcium fluorescence, agonist mode; hits give high values. B-score at 10 µM. hit rate 3% among 64,000;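 active = fluorescence rise, raw or as B-score row- and column-corrected plate score, outside the 99.7% band of its plate's samples, either direction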
FXIa inh mix: inhibitors of human coagulation factor XIa, pooled mixtures; P03951; hit rate 0.19% among 62,000; purified FXIa, fluorogenic substrate; inhibition, % at 5 µM; AID 680;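 note: each value is inhibition by a whole ten-compound pool holding the compound; 0% = enzyme with no mixture and 100% = wells lacking enzyme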
FXIIa mix inh: blocks human factor XIIa in pooled compound mixtures. P00748. hit rate 0.2% among 62,000. purified FXIIa, fluorogenic substrate. inhibition, % at 5 µM;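 note: 0% = enzyme without compound and 100% = no enzyme blank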
M1 ag confirm: confirmation of rat M1 muscarinic receptor agonists; shares compounds with M1 ag; fluorescence change (max-min) at 10 µM; AID 1488; CHO-M1 cells, Fluo-4 calcium fluorescence, agonist mode; actives lie on both sides; hit rate 19% among 1,700;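 active = fluorescence change differs from the solvent-only DMSO control mean at a set confidence level in both duplicate runs; inconclusive = differs from solvent-only control mean in just one of two runs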;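 note: an EC20 dose of acetylcholine follows compound addition during the same imaging run; raw fluorescence intensity difference in instrument units with no normalization to controls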
M4 ag counter: rat M4 muscarinic agonism, M1 counter-screen. shares compounds with M1 ag. CHO M4/Gqi5 cells, Fluo-4 calcium fluorescence, agonist mode; actives lie on both sides. fluorescence change (max-min) at 10 µM. hit rate 9% among 1,700. AID 1741;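 active = fluorescence change differing from the plate's solvent-only control wells at 99.7% confidence in both duplicates, whether higher or lower; inconclusive = differs from solvent controls in only one of two duplicates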
* hit, by the source's call; ? = inconclusive; · = no result given. The list is not random: actives were taken first. Their share in the collection is about 7.4%. Cut-off read from the data, not from the text of the source, unless noted: active = inhibition above about 20% (passing the limit was not always enough); inactive = the rest.

SMILES | DAT uptake mod | D1 allo mod | M1 antagonist | M1 ag | FXIa inh mix | FXIIa mix inh | M1 ag confirm | M4 ag counter
CCN1CCN(c2cc(=O)n(-c3cc(Cl)ccc3C)c(=O)[nH]2)CC1 | -0.83 | -0.573 | 0.479 | -0.948 | 6.8 | -13.5 | · | ·
COc1ccccc1-c1nc(-c2ccncc2)no1 | 0.0146 | -1.23 | -0.466 | -0.673 | 1.2 | 12.7 | · | ·
CCOC(=O)c1sc(NC(=O)c2sccc2C)cc1C | 0.054 | · | · | · | · | · | · | ·
Cc1ccc(OCc2nnc(SCc3nc4ccccc4[nH]3)n2Cc2ccco2)cc1 | 0.0915 | · | -2.15 | 5.52* | 2.9 | 2.8 | ? | -54.8
CN(C)c1ccc(NC(=O)c2sc(SCC(=O)Nc3ccc(Br)cc3)nc2N)cc1 | -1.05 | · | · | · | · | · | · | ·
O=C(COc1ccccc1)Nc1ccccc1N1CCN(c2ccccc2)CC1 | -1.27 | -0.292 | 0.386 | -0.00095 | 13.3 | 10.3 | · | ·
Cc1[nH]c2ccc(-c3nnc(SCC(=O)N4CCCc5ccccc54)o3)cc2c1C | -0.103 | 0.0345 | -1.13 | 44.7* | -2.5 | 0.7 | ? | -40.8
CC(C)(C)c1cc(-c2ccco2)c(C#N)c(SCC#N)n1 | 1.05 | 0.0477 | 0.396 | 0.256 | 30.4 | -0.9 | · | ·
COc1ccc(C(=O)OCC(=O)Nc2ccc(F)cc2F)cc1OC | -0.926 | · | · | · | · | · | · | ·
O=C1CCN2C=Nc3cccc4ccc1c2c34 | 0.406 | · | -10.9* | 493* | -0.7 | 2.4 | 3266* | 2765*
CCOC(=O)C1CCN(Cc2ccc(O)c(OC)c2)CC1 | -0.194 | -0.445 | -0.628 | 0.0116 | 6.4 | 1.1 | · | ·
CCOC(=O)Cc1csc(NC(=O)COc2ccc(N(C)S(=O)(=O)c3cccs3)cc2)n1 | 0.293 | -0.898 | -0.685 | 6.24* | 5.6 | 6.5 | ? | -22.7
O=C(OCC(=O)N1CCN(C(=O)c2ccco2)CC1)c1cn(-c2ccccc2)nc1-c1ccccc1 | 4.38* | 0.063 | -0.399 | 4.54* | 12.8 | -2.4 | ? | -51.5
Cc1cccc(OCCCCCn2ccnc2)c1 | 0.605 | -0.522 | -0.477 | 4.53* | 4.8 | 29.3 | 37.4 | -44.9
COc1ccc2cc(C(c3nnnn3CC3CCCO3)N3CCOCC3)c(=O)[nH]c2c1 (stereo not given) | 0.366 | -0.355 | 0.571 | -0.0201 | 6.1 | 0.6 | · | ·
CCN(Cc1ccccc1)C(c1cc2cc(C)ccc2[nH]c1=O)c1nnnn1CCOC (stereo not given) | 1.95 | 0.22 | 0.229 | 0.99 | -11.4 | -6.6 | · | ·
CCCC1=[N+](CC(=O)c2ccccc2)CCn2c(C)ccc21 | 0.136 | · | · | · | · | · | · | ·
CCCCCn1c(N2CCC(C(N)=O)CC2)nc2c1c(=O)[nH]c(=O)n2C | 1.07 | 0.771 | 0.245 | 0.436 | -21.7 | 9.0 | · | ·
COc1cccc(C(=O)Cn2c(NCCO)nc3ccccc32)c1 | 1.48 | · | · | · | · | · | · | ·
O=C(COc1ccccc1)Nc1ccccc1C(=O)NCc1ccco1 | 1.01 | 0.595 | -0.428 | 6.67* | -19.8 | 1.2 | ? | -42.1
O=C1N(CCCCN2C(=O)C3(OCCO3)c3ccccc32)c2ccccc2C12OCCO2 | 0.965 | 0.215 | 0.681 | 3.09* | 5.5 | -8.4 | -0.347 | -7.57
O=C(OCC(=O)N1CCN(C(=O)c2ccco2)CC1)c1cc(-c2ccc(F)cc2)nc2ccccc12 | -0.0113 | · | -1.22 | 10.6* | 2.1 | 7.4 | 82.2* | 20.4
COc1cc(NC(=O)c2cc(OC)c(OC)c(OC)c2)c(OC)cc1NC(=O)CN1CCCCC1 | -0.045 | -3.27* | -0.172 | 3.91* | 25.7 | 7.9 | ? | -46.6
OCCCc1nc2n(n1)C(c1ccccc1Cl)C=C(c1cccs1)N2 (stereo not given) | 0.11 | 0.00741 | 0.362 | 33.5* | 6.2 | 5.4 | 206* | 197*
CC1CCN(C(=S)c2cn(Cc3ccccc3F)c3ccccc23)CC1 | 1.83 | · | · | · | · | · | · | ·
CCOC(=O)Nc1ccc2c(c1)N(C(=O)OC)c1ccccc1CC2 | 1.6 | -0.806 | 0.118 | -1.04 | 2.4 | -0.4 | · | ·
